The source of these data is PubChem BioAssay (Tox21).

Assay [1] is described as follows: A CellTox Green Cytotoxicity Assay to monitor cytotoxicity in HEK293 cells - 40 hour (AID 1224871). Further: nearly all actives have a fitted effect of over 45% in size. Further: potency means the concentration at half of the fitted maximal effect. The procedure, abridged: (§1)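 Nonlytic real-time cytotoxicity: HEK293 + CellTox Green reagent plated, 5 h preincubation, pintool compound addition (23 nL in DMSO), 37 C for 40 h, fluorescence measured at successive time points.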
A short description of assay [2]: qHTS RealTime-Glo MT Cell Viability Assay in HEK293 cells - 16 hour (AID 1224872). Further: nearly all actives have a fitted effect of over 50% in size. Further: potency means the concentration at half of the fitted maximal effect. The procedure, abridged: (§2)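 Cells + reagent dispensed (600 cells/well, HEK293) → 5 h at 37 C/5% CO2 → 23 nL compound in DMSO pinned → 40 h at 37 C → luminescence read at 0, 8, 16, 24, 32, 40 h.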
A general note: Quantitative high-throughput screening tests each substance at several concentrations.

A short description of assay [3]: qHTS RealTime-Glo MT Cell Viability Assay in HepG2 cells - 8 hour (AID 1224873). Further: nearly all actives have a fitted effect of over 55% in size. The procedure, abridged:
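HepG2 cells (600/well) mixed with RealTime-Glo MT reagent, settled 5 h at 37 C/5% CO2 before compound addition. Nonlytic NanoLuc luminescence from viable-cell prosubstrate reduction read repeatedly during 40 h treatment at 37 C.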

A short description of assay [4]: A CellTox Green Cytotoxicity Assay to monitor cytotoxicity in HEK293 cells - 24 hour (AID 1224875). Further: nearly all actives have a fitted effect of over 45% in size. Further: potency means the concentration at half of the fitted maximal effect. The procedure, abridged:
as §1

Assay [5] is described as follows: A CellTox Green Cytotoxicity Assay to monitor cytotoxicity in HepG2 cells - 16 hour (AID 1224876). Further: nearly all actives have a fitted effect of over 45% in size. Further: potency means the concentration at half of the fitted maximal effect. In a few lines: (§3)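 Read-out is fluorescence of a cyanine dye excluded from live cells that stains DNA of dead HepG2 cells, with signal proportional to cytotoxicity. Plates were read at 0, 8, 16, 24, 32 and 40 h after compound addition.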
Assay [6] in a line: qHTS RealTime-Glo MT Cell Viability Assay in HepG2 cells - 32 hour (AID 1224877). Further: nearly all actives have a fitted effect of over 55% in size. Further: potency means the concentration at half of the fitted maximal effect. In a few lines:
(§4)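 Real-time, nonlytic viability: 600 HepG2 cells/well mixed with NanoLuc enzyme plus prosubstrate; 5 h settle, compound (DMSO) added by pintool; luminescence monitored over 40 h at 37 C.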

The nature of assay [7]: A CellTox Green Cytotoxicity Assay to monitor cytotoxicity in HepG2 cells - 24 hour (AID 1224878). Further: nearly all actives have a fitted effect of over 45% in size. Further: potency means the concentration at half of the fitted maximal effect. The procedure, abridged:
as §3

Assay [8] can be described thus: A CellTox Green Cytotoxicity Assay to monitor cytotoxicity in HepG2 cells - 40 hour (AID 1224879). Further: nearly all actives have a fitted effect of over 40% in size. Further: potency means the concentration at half of the fitted maximal effect. In a few lines:
as §3

Assay [9] in a line: qHTS RealTime-Glo MT Cell Viability Assay in HEK293 cells - 0 hour (AID 1224880). The procedure, abridged:
(§5)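 Cells were seeded together with NanoLuc luciferase and a prosubstrate that viable cells reduce to a luciferase substrate. After a 5 h incubation at 37 C/5% CO2, compounds were added and luminescence was measured repeatedly during 40 h of treatment.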

Assay [10] in a line: A CellTox Green Cytotoxicity Assay to monitor cytotoxicity in HEK293 cells - 32 hour (AID 1224881). Further: nearly all actives have a fitted effect of over 40% in size. Further: potency means the concentration at half of the fitted maximal effect. The procedure, abridged: as §1
Assay [11] in a line: A CellTox Green Cytotoxicity Assay to monitor cytotoxicity in HepG2 cells - 32 hour (AID 1224883). Further: nearly all actives have a fitted effect of over 50% in size. Further: potency means the concentration at half of the fitted maximal effect. In a few lines: as §3
Assay [12] can be described thus: A CellTox Green Cytotoxicity Assay to monitor cytotoxicity in HEK293 cells - 8 hour (AID 1224884). Further: nearly all actives have a fitted effect of over 35% in size. Further: potency means the concentration at half of the fitted maximal effect. The procedure, abridged:
as §1

Assay [13] can be described thus: qHTS RealTime-Glo MT Cell Viability Assay in HepG2 cells - 16 hour (AID 1224885). Further: nearly all actives have a fitted effect of over 50% in size. Further: potency means the concentration at half of the fitted maximal effect. The procedure, abridged: as §4
Assay [14] in a line: qHTS RealTime-Glo MT Cell Viability Assay in HEK293 cells - 24 hour (AID 1224886). Further: nearly all actives have a fitted effect of over 50% in size. Further: potency means the concentration at half of the fitted maximal effect. The procedure, abridged:
as §2

A short description of assay [15]: qHTS RealTime-Glo MT Cell Viability Assay in HEK293 cells - 8 hour (AID 1224887). Further: nearly all actives have a fitted effect of over 50% in size. Further: potency means the concentration at half of the fitted maximal effect. In a few lines:
as §5

Assay [16] can be described thus: A CellTox Green Cytotoxicity Assay to monitor cytotoxicity in HEK293 cells - 16 hour (AID 1224888). Further: nearly all actives have a fitted effect of over 35% in size. Further: potency means the concentration at half of the fitted maximal effect. In a few lines: as §1
Assay [17] can be described thus: qHTS RealTime-Glo MT Cell Viability Assay in HepG2 cells - 0 hour (AID 1224889). Further: nearly all actives have a fitted effect of over 50% in size. The procedure, abridged:
as §4

Assay [18] in a line: qHTS RealTime-Glo MT Cell Viability Assay in HEK293 cells - 40 hour (AID 1224874). Further: nearly all actives have a fitted effect of over 50% in size. Further: potency means the concentration at half of the fitted maximal effect. To be noted: RealTime-Glo luminescence; max response: stronger effect = lower value. The procedure, abridged:
as §5

Assay [19] can be described thus: A CellTox Green Cytotoxicity Assay to monitor cytotoxicity in HepG2 cells - 0 hour (AID 1224882). Further: nearly all actives have a fitted effect of over 35% in size. In a few lines:
as §3

The nature of assay [20]: A CellTox Green Cytotoxicity Assay to monitor cytotoxicity in HepG2 cells - 8 hour (AID 1224890). Further: nearly all actives have a fitted effect of over 45% in size. Further: potency means the concentration at half of the fitted maximal effect. The procedure, abridged:
as §3

Where “and” joins values, the source holds several entries; their conditions need not be identical. Equal values may be shown once. Values without a mark were called inactive. Inconclusive results are not listed. Calls of active or inactive are those of the source. The call rests on the fitted dose curve; in most records, active means well fitted curve in the direction sought with a large enough effect in the repeat runs; inconclusive means weak or mixed curves; inactive means no such curve, though single readings can be large; an effect the other way counts as inactive or inconclusive.
On the % scale 0 is the no-effect control and ±100 the full control effect.

Consider `CCOc1ccc2ccccc2c1C(=O)N[C@@H]1C(=O)N2[C@@H]1SC(C)(C)[C@@H]2C(=O)O`, for which the Potency entry in [1], in [2], in assay [3], in assay [4], in assay [5] and in assay [6] was “inactive” in each case. Besides, the Potency result in [7], in [8], in assay [9], in assay [10], in assay [11] and in [12] was “inactive” in each case. The Potency entry in [13], in [14], in assay [15], in assay [16] and in assay [17] was “inactive” in each case.

For `CC(C)(C)c1ccc(C(O)CCCN2CCC(C(O)(c3ccccc3)c3ccccc3)CC2)cc1` (stereo unspecified), the Potency is 7.56 µM (active) in assay [1]; 6.74 µM (active) in assay [2]; 4.77 µM (active) in assay [18]; 9.52 µM (active) in [4]; 10.7 µM (active) in assay [5]; 5.35 µM (active) in assay [6]. Besides, the Potency in [7] was 8.49 µM (active); in assay [8], 5.35 µM (active); in [10] it was 8.49 µM (active); in [11], 5.35 µM (active); in assay [12] it was 21.3 µM (active); in assay [13] it was 7.56 µM (active). Besides, the Potency in assay [14] is 5.35 µM (active); in assay [15], 8.49 µM (active); in assay [16] it was 13.4 µM (active); in [20], 15.1 µM (active). Moreover, the Potency entry in assay [19] and in [17] was “inactive” each time.

As for `CCCCCCCCCCCCCC[N+](C)(C)Cc1ccccc1`, the Potency was 24.9 µM (active) and 19 µM (active) and 15.8 mM (active) in assay [1]; 19.8 µM (active) and 9.52 µM (active) and 12.6 mM (active) in [2]; 3.14 µM (active) and 3.01 µM (active) and 1.58 mM (active) in assay [18]; 39.5 µM (active) and 21.3 µM (active) and 17.8 mM (active) in assay [4]; 49.7 µM (active) and 23.9 µM (active) and 17.8 mM (active) in assay [5]; 24.9 µM (active) and 13.4 µM (active) in [6]. Moreover, the Potency is 39.5 µM (active) and 16.9 µM (active) and 17.8 mM (active) in assay [7]; 22.2 µM (active) and 15.1 µM (active) and 14.1 mM (active) in assay [8]; 39.5 µM (active) and 19 µM (active) and 17.8 mM (active) in assay [10]; 35.2 µM (active) and 15.1 µM (active) and 14.1 mM (active) in [11]; 55.8 µM (active) and 21.3 µM (active) and 20 mM (active) in assay [12]; 49.7 µM (active) and 21.3 µM (active) and 17.8 mM (active) in assay [13]. Besides, the Potency in assay [14] was 5.58 µM (active) and 6.74 µM (active) and 5.01 mM (active); in assay [15], 49.7 µM (active) and 20 mM (active); in assay [16], 44.3 µM (active) and 23.9 µM (active) and 20 mM (active); in assay [20], 26.8 µM (active) and 20 mM (active). For the same compound, the Potency entry in assay [9], in assay [19] and in assay [17] was “inactive” in each case.

Regarding `C=CCn1c(=O)n(CC=C)c(=O)n(CC=C)c1=O`, the Potency entry in assay [1], in assay [2], in assay [3], in assay [4], in assay [5] and in [6] was “inactive” each time. Also, the Potency entry in assay [7], in assay [8], in [9], in assay [10], in assay [19] and in assay [11] was “inactive” each time. In addition, the Potency entry in assay [12], in [13], in [14], in assay [15], in assay [16] and in assay [17] was “inactive” in each case. Further, in assay [20], the Potency result was “inactive”.

For the compound `CC(=O)Oc1cc2c(s1)CCN(C(C(=O)C1CC1)c1ccccc1F)C2` (stereo unspecified), the Potency entry in [1], in [2], in assay [4], in [5], in assay [6] and in [7] was “inactive” in each case. Besides, the Potency entry in assay [8], in assay [9], in assay [10], in [19], in assay [11] and in assay [12] was “inactive” throughout. In addition, the Potency entry in assay [13], in [14], in assay [15], in assay [16], in assay [17] and in assay [20] was “inactive” in each case. Moreover, the max response in assay [18] is -4.77%.

On to `CCC(C)[O-].CCC(C)[O-].CCOC(=O)/C=C(/C)[O-].[Al+3]`, for which the Potency entry in assay [1], in assay [2], in assay [4], in assay [5], in assay [6] and in assay [7] was “inactive” in each case. The Potency entry in assay [8], in [9], in [10], in [19], in assay [11] and in assay [12] was “inactive” throughout. In addition, the Potency result in assay [13], in [14], in assay [15], in [16], in assay [17] and in assay [20] was “inactive” throughout. The max response in assay [18] was 0.788%.
